Assay outcomes deposited in PubChem by National Center for Advancing Translational Sciences (NCATS).
Vaccinia mCherry: qHTS for Stage-Specific Inhibitors of Vaccinia Orthopoxvirus: mCherry Reporter Primary qHTS; Potency, µM (top dose mostly 36.5 µM), inactives show at the top dose activity change, negative = inhibition, actives largely listed as inhibitors; 0.63% of 310,000 active; Vaccinia virus mCherry reporter infection, fluorescence; calls by dose curve; tested in A549 cells; also: potency is read from the fitted curve at half-maximal effect; % is scaled to controls: 0 for no effect and ±100 for the full control effect; nearly all actives have a fitted effect of over 35% in size
CHX counter: Cycloheximide Counterscreen for Small Molecule Inhibitors of Shiga Toxin; max response, %; cell reporter, cycloheximide protein synthesis inhibition counterscreen; 12% of 300,000 active; AID 2314, 2010; in the data active = max response mostly above about 13%, no sharp cut-off; inactive = mostly below about 14%; also: read at 38.3 µM for the half of the compounds with a filed dose; 0% is about no effect
Lassa entry inh: qHTS for Inhibitors of binding or entry into cells for Lassa Virus | Lassa virus pseudotype entry inhibition, cell reporter | Potency, µM (titrated, usually from 37.9 µM), inactives show at the highest dose activity change, negative = inhibition, usual class: inhibitors | 1.2% of 300,000 active | AID 540256, 2011; calls by dose curve; tested in HEK293 cells; also: potency is read from the fitted curve at half-maximal effect; % is scaled to controls: 0 for no effect and ±100 for the full control effect; nearly all actives have a fitted effect of over 50% in size
Vaccinia Venus: qHTS for Stage-Specific Inhibitors of Vaccinia Orthopoxvirus: Venus Reporter Primary qHTS; 0.46% of 330,000 active; Vaccinia virus Venus reporter expression, fluorescence; AID 720580, 2013; Potency, µM (highest dose often 36.5 µM), for the others: at the highest dose activity change, negative = inhibition, most hits filed as inhibitors; calls by dose curve; tested in A549 cells; also: potency is read from the fitted curve at half-maximal effect; % is scaled to controls: 0 for no effect and ±100 for the full control effect; nearly all actives have a fitted effect of over 30% in size
Marburg entry inh: qHTS for inhibitors of binding or entry into cells for Marburg Virus. Marburg virus pseudotyped entry inhibition, cell reporter. Potency, µM (series often up to 37.8 µM), for inactives: top-dose activity change, negative = inhibition, usual class: inhibitors. 1.8% of 300,000 active. AID 540276, 2011; calls by dose curve; tested in HEK293 cells; also: potency is read from the fitted curve at half-maximal effect; % is scaled to controls: 0 for no effect and ±100 for the full control effect
Shiga toxin inh: A qHTS for Small Molecule Inhibitors of Shiga Toxin; Vero cells, Shiga toxin protein synthesis inhibition reporter; inhibition, % at 38.7 µM; 9.2% of 290,000 active; in the data active = inhibition mostly above about 28%, no sharp cut-off; inactive = mostly below about 43%; also: 0% is about no effect
* = called active by the depositor; i = inactive; ? = inconclusive; nt = no result given; [ ] = remark or other dose. The sample as a whole holds a higher share of hits than the screen did.

SMILES	Vaccinia mCherry	CHX counter	Lassa entry inh	Vaccinia Venus	Marburg entry inh	Shiga toxin inh
CCOC(=O)c1cc(-c2ccccc2)n(CCC(=O)Nc2ccc(C)cc2Cl)c1C	i	nt	19%[46.1 µM]	-18%	nt	nt
Cc1cc(N2CCCCC2)nc(SCC(=O)c2ccccc2)n1	nt	34*	-25%	nt	?	73*
Cc1ccc(C(=O)Nc2ccc3c(c2)OCO3)cc1S(=O)(=O)N1CCCC1	nt	46*	-1%	-26%	-5%	45*
CCCCCCCCCCCCCCCC(=O)OCC1OC(n2ccc(N)nc2=O)C(O)C1O (stereo not given)	?	nt	-10%	?	2%	nt
COc1ccc2nc(NC(=O)CSCC(=O)Nc3cc(C)on3)sc2c1	-9%	nt	?	-14%	?	nt
Cn1cc(CN2CCC(Oc3ccc(C(=O)N4CCCC4)cc3)CC2)cn1	nt	-3	nt	nt	nt	-5
O=C(COC(=O)c1ccc2[nH]c3c(c2c1)CCCC3)Nc1ccc(Cl)cc1Cl	i	-1	5%	-8%	8.9µM*	-6
COC(=O)c1ccc(N=CC2=C(O)CC(c3ccccc3)CC2=O)cc1 (stereo not given)	i	-2	-14%	-9%	-4%	-11
O=C(Nc1ccc2c(c1)OCCO2)c1c(F)c(F)c(F)c(F)c1F	nt	17*	13%	nt	0%	45
COc1cccc2cc(-c3csc(NC(=O)CCC(=O)NCCCN4CCC(C)CC4)n3)c(=O)oc12	?	28*	?	1%	?	73*
Cc1cc(C)c(NC(=O)C2CC(=O)N(c3ccc4c(c3)OCCO4)C2)c(C)c1 (stereo not given)	nt	26*	7%	nt	?	13
CC(C)c1ccc(NC(=O)CN2C(=O)C3(SCC(=O)N3c3ccc(F)cc3)c3ccccc32)cc1 (stereo not given)	-28%	nt	-26%[46.1 µM]	?	nt	nt
O=S(=O)(CCc1nc2ccccc2[nH]1)c1ccc(Cl)cc1	?	11	2%	1%	-9%	13
O=C(Nc1ccc(Cl)c(S(=O)(=O)N2CCOCC2)c1)c1ccc2c(c1)OCO2	-16%	nt	?	-26%	10µM*	nt
COC(=O)c1ccc2c(c1)S(=O)(=O)NC(=NCc1ccco1)S2	nt	-1	2%	-2%	?	20
CN(C)c1ccc(/C=C/c2c(Br)cnc3ccccc23)cc1	-17%	nt	nt	-18%	nt	nt
CCNC(=O)/C(C#N)=C/c1c(N2CCN(c3ccccc3)CC2)nc2ccccn2c1=O	nt	29*	nt	nt	nt	44*
C=CCNc1nc(-c2ccc(Cl)cc2)cs1	-29%[1.46 µM]	64*	11%	-23%	-9%	130*
CC(C)NC(=O)c1sc2ncccc2c1-n1cccc1	-9%	nt	?	7%	nt	nt
O=C(N/N=C1\CCCc2ccccc21)c1ccccc1Cl	-4%	36*	-1%[46.1 µM]	-19%	18%[46.1 µM]	63*
CCn1cc(Cl)c(C(=O)Nc2cccc(CN3CCOCC3)c2)n1	nt	16	nt	nt	nt	14
Cn1c(SCC(=O)NC2CCCC2)nnc1-c1cccs1	-15%	1	-3%[46.1 µM]	0%	0%[46.1 µM]	-13
CCOc1ccc(-c2cc3nc(C4CCN(C(=O)OC(C)(C)C)CC4)c(C(=O)Nc4ccc(C)cc4C)cn3n2)cc1	-16%	nt	?	-11%	?	nt
CCOc1cc(/C=N/NC(=O)c2cccs2)cc([N+](=O)[O-])c1O	-19%	45*	10%	-12%	-4%[46.1 µM]	49*
COCCCNC(=O)c1c(NC(=O)c2cc(=O)c3ccccc3o2)sc2c1CCCC2	-9%	nt	3%[46.1 µM]	5%	0%[46.1 µM]	nt
SMILES	Vaccinia mCherry	CHX counter	Lassa entry inh	Vaccinia Venus	Marburg entry inh	Shiga toxin inh
Cc1ccccc1C1=NCC(=O)N(CC(=O)NCc2ccco2)c2sc3c(c21)CCCC3	-8%	15*	?	-24%	?	33
CC1CCN(c2ccc(-c3nc(-c4ccccc4)no3)cc2[N+](=O)[O-])CC1	-9%	44*	?	-13%	?	82*
Cc1ccc(N/C=C2\C(=O)C3(C)CCC2C3(C)C)cc1C (stereo not given)	-15%	21*	-25%	5%	-25%[46.1 µM]	27
CCOc1ccccc1NC(=O)Cn1c(=O)n(Cc2ccco2)c(=O)c2ccc(C(=O)NC3CCCC3)cc21	-14%	nt	3%[46.1 µM]	-8%	-1%[46.1 µM]	nt
Nc1sc(-c2ccccc2)cc1C(=O)NCCc1ccc(Cl)cc1	?	nt	nt	-14%	nt	nt
CC(=O)Cc1nsc(NC(=O)c2ccco2)n1	-14%	-1	29%	-4%	14%	2
NC(=S)N/N=C/c1ccccc1OCCSc1ccc(Cl)cc1	0.089µM*	5	3.7µM*	0.32µM*	?	13
O=[N+]([O-])c1cccc(-c2nnc(-c3ccccc3F)o2)c1	nt	30*	nt	nt	nt	22*
Cc1ccc2nc(NNC(=O)c3ccc4c(c3)OCCO4)sc2c1	?	9	1%	-20%	14%	-5
COc1ccc(C(=O)Nc2cccc(C(=O)NCc3ccco3)c2)cc1	-15%	12*	?	-26%	0%	21
Cc1cc(C(=O)N2CCc3c([nH]c4ccccc34)C2c2c(F)cccc2Cl)no1 (stereo not given)	-26%	-1	?	-23%	?	4
O=C(c1noc2c1CCc1ccccc1-2)N1CCCc2ccccc21	nt	21*	3%	nt	?	19
CCOc1ccc(Br)cc1S(=O)(=O)Nc1cccc(S(=O)(=O)N(C)c2ccccc2)c1	?	-1	-28%	?	7.9µM*	-14
COc1ccc(CN2CCOc3ccc(CN4CCC(Oc5cccnc5)CC4)cc3C2)cc1	-12%	nt	nt	-25%	nt	nt
COc1ccc(CCn2c(C)cc(C(=O)CN3C(=O)C(=O)N(C4CCCC4)C3=O)c2C)cc1OC	-13%	nt	-16%	-7%	?	nt
Cc1cc(C)n(-c2nc(C(=O)O)cs2)n1	4%	8	-4%	-3%	23%[46.1 µM]	-5
COc1ccc(N=c2scc(-c3ccc(OC)cc3)n2CCO)cc1	nt	30*	?	nt	-29%	63
CCC(=O)c1ccc(N2CCN(C(=O)c3cccs3)CC2)c(F)c1	nt	21*	nt	nt	nt	22
CC(C)(C)OC(=O)N1CC23CC(c4ccc(F)cc4)C(CC2S1(=O)=O)O3 (stereo not given)	nt	-3	nt	nt	nt	1
CNc1sc(C(=O)c2ccc(F)cc2)c(N)c1-c1nc2ccccc2s1	nt	29*	0%	nt	-21%	38
Cc1ccc(-c2nc(N3CCOCC3)sc2C(=O)N2CCOCC2)cc1	-13%	11	5%	-20%	27%	24*
C/C(=N\NC(=O)c1ccco1)c1ccc(NC(=O)c2cccs2)cc1	-2%	64*	2%	-16%	-5%	130*
CCCCOc1cccc(C2c3c(oc4ccccc4c3=O)C(=O)N2c2ccccn2)c1 (stereo not given)	-7%	nt	16%[46.1 µM]	-11%	3%[46.1 µM]	nt
CC(C)(C)OC(=O)[C@H]1[C@H](c2ccc([N+](=O)[O-])cc2)C2(C(=O)c3ccccc3C2=O)C2c3ccccc3C=NN21 (stereo not given in full)	-1%	12*	-15%	-11%	?	42
CCN1C(=O)N[C@@H](c2ccco2)C(C(C)=O)=C1C	-30%	nt	nt	-4%	26%[14.2 µM]	nt
COc1ccc(Cn2c(O)c(/C=N/NC(=O)c3ccccc3O)c(=O)[nH]c2=O)cc1	-2%	13*	-2%	5%	2%[46.1 µM]	20
